Experimental data as given in the supplement of paper PMC11732987, “Enantioselective OTUD7B fragment discovery through chemoproteomics screening and high-throughput optimisation” (Communications Chemistry, 2025).
Values without a mark were called inactive.

Key:
Experiment in all cases: log2 ratio of Biotin-Ahx-Ub-VS probe labelling (fragment/DMSO); higher = less target engagement (more negative = stronger competition), active = hit call of the paper (q ≤ 0.05, log2 ratio ≤ -1)
Details in all cases: compound concentration: 200 uM; treatment time: 3 h
OTUD6B = target: T1, OTUD6B (UniProt Q8N6M0)
T1 sequence (whole entry): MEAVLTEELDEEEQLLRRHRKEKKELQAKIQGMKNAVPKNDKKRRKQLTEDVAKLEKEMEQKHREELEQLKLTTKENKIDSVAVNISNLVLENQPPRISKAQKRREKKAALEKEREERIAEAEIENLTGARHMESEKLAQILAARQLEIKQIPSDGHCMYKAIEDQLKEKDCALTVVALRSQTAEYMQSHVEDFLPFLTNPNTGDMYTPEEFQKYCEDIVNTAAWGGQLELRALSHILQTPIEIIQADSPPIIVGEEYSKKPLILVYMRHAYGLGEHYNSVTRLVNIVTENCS
Procedure, shortened: (§1)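 Each value is an average log2 ratio of fragment to vehicle, tested by unpaired t-test. The underlying Spectronaut label-free quantities were global-median-normalised, and only proteins with ≥2 unique peptides were included. Triplicate HEK293T lysate samples (495 µg) were exposed to fragment at 200 µM or vehicle for 3 h, then to Biotin-Ahx-Ub-VS at 0.5 µM final for 1 h, before NeutrAvidin enrichment of labelled DUBs, LysC and trypsin digestion, and diaPASEF LC-MS/MS.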

OTUD7B = target: T2, OTUD7B (UniProt Q6GQQ9)
T2 sequence (whole entry): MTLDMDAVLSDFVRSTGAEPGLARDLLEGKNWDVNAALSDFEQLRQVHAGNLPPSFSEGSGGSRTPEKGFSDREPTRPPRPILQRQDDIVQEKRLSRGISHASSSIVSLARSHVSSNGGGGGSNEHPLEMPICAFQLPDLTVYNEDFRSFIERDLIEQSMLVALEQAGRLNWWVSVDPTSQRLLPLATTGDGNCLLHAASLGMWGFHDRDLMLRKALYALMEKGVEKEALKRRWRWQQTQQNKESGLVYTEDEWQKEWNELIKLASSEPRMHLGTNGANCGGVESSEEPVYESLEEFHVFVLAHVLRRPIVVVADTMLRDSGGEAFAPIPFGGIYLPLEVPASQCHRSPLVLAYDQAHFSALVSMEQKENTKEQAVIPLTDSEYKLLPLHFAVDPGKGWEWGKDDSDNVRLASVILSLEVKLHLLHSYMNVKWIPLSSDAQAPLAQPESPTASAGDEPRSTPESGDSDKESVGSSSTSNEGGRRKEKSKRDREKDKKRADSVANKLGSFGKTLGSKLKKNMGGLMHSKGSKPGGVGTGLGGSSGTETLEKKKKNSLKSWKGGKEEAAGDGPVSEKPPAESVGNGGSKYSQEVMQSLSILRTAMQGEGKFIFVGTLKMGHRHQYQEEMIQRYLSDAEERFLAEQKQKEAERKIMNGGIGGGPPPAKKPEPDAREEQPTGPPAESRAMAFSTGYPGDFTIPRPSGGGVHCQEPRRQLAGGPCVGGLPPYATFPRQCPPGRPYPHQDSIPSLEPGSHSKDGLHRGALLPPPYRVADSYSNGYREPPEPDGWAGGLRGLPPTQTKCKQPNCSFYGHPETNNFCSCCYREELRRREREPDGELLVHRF
Procedure, shortened: as §1

PRPF8 = PRPF8 (UniProt Q6P2Q9)
Procedure, shortened: as §1

PSMD7 = target: T3, PSMD7 (UniProt P51665)
T3 sequence (whole entry): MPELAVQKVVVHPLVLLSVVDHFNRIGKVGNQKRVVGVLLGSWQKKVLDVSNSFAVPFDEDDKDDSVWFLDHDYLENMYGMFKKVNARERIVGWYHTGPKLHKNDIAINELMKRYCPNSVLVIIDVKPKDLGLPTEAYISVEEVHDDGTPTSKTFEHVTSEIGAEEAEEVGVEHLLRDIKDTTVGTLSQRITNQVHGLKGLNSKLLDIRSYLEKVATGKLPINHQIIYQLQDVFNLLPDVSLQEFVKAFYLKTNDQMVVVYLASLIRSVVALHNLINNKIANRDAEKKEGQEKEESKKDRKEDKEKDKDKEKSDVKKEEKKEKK
Procedure, shortened: as §1

UCHL1 = UCHL1 (UniProt P09936)
Procedure, shortened: as §1

UCHL3 = target: T4, UCHL3 (UniProt P15374)
T4 sequence (whole entry): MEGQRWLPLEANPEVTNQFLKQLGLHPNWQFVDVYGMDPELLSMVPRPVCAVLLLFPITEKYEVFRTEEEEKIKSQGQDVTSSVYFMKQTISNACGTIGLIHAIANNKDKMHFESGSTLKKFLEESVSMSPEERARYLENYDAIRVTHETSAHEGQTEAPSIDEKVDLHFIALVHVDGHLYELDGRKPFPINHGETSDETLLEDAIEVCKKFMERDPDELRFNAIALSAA
Procedure, shortened: as §1

UCHL5 = target: T5, UCHL5 (UniProt Q9Y5K5)
T5 sequence (whole entry): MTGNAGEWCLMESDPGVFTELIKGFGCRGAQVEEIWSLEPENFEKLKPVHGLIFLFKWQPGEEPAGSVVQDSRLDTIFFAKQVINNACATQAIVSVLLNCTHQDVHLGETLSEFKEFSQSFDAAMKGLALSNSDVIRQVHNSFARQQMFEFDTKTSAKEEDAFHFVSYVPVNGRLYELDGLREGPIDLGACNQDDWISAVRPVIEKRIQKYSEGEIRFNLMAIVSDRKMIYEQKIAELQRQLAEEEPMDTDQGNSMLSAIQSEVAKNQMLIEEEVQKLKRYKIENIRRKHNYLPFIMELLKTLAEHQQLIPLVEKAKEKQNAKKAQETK
Procedure, shortened: as §1

USP10 = USP10 (UniProt Q14694)
Procedure, shortened: as §1

USP15 = target: T6, USP15 (UniProt Q9Y4E8)
T6 sequence (whole entry): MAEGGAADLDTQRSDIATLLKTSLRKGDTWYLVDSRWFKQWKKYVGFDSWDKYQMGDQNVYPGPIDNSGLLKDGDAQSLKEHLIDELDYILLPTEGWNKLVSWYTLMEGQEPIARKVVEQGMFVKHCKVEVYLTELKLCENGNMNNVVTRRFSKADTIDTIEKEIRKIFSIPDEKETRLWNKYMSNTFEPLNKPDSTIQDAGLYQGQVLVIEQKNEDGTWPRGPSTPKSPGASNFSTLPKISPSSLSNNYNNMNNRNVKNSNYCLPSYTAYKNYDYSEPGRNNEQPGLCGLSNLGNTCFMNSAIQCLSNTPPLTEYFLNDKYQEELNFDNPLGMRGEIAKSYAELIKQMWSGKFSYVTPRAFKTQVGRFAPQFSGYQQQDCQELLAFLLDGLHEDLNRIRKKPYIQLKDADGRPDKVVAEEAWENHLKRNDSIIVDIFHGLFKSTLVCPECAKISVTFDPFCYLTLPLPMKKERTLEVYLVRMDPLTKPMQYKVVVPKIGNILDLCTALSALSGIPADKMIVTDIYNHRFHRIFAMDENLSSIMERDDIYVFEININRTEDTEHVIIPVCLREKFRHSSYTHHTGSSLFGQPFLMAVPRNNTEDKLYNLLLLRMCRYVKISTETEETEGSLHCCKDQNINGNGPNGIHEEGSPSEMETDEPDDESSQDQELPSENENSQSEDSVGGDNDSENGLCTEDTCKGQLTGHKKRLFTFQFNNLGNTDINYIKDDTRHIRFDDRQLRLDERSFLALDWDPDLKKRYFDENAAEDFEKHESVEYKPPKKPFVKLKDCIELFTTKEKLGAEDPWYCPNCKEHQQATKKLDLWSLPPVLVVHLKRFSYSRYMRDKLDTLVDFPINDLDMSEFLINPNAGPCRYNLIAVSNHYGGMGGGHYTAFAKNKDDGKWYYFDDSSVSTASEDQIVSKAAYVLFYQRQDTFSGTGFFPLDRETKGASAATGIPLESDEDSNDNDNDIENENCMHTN
Procedure, shortened: as §1

USP16 = USP16 (UniProt Q9Y5T5)
Procedure, shortened: as §1

Sequence of USP10 (Q14694 whole entry): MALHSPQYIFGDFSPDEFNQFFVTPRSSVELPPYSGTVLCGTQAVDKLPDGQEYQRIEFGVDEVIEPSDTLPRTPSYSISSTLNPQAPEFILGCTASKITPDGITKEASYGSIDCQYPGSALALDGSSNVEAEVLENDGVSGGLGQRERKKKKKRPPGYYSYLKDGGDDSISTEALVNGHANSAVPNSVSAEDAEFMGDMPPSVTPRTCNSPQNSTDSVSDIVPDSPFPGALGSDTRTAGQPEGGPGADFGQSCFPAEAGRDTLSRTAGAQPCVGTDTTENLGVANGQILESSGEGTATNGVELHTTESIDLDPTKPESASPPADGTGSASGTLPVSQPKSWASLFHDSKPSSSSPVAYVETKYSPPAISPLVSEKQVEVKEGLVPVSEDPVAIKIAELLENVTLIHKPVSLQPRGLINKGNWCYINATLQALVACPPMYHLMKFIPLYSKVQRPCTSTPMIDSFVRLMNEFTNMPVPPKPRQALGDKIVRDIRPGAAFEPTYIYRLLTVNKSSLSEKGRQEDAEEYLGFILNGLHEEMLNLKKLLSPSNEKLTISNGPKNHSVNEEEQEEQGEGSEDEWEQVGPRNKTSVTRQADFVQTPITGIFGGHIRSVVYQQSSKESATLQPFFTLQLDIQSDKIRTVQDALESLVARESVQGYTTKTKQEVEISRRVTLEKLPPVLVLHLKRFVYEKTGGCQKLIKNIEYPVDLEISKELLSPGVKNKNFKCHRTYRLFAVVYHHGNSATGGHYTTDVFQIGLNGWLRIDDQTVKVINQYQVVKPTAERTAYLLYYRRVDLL
Sequence of USP16 (Q9Y5T5 whole entry, looked up): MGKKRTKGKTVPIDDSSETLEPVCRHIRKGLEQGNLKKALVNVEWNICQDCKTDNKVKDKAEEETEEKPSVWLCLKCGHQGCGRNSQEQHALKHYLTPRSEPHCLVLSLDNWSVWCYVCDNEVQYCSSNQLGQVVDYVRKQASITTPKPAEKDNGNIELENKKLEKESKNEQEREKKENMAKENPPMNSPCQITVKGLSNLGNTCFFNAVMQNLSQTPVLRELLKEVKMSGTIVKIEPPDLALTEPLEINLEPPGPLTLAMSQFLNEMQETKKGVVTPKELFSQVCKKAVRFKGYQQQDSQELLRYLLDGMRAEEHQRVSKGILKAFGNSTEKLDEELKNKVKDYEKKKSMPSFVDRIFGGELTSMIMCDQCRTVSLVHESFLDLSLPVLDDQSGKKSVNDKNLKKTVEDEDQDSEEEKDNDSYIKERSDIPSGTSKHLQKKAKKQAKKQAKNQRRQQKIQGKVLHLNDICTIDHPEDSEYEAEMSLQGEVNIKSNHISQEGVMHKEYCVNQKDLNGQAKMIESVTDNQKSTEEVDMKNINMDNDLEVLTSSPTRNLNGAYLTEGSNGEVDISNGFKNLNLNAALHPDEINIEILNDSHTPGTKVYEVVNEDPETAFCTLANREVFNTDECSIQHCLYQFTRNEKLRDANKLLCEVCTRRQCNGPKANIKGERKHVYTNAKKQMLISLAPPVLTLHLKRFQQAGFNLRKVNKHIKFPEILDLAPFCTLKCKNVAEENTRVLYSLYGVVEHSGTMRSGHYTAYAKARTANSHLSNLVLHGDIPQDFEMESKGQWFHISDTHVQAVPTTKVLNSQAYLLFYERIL
Sequence of UCHL1 (P09936 whole entry, looked up): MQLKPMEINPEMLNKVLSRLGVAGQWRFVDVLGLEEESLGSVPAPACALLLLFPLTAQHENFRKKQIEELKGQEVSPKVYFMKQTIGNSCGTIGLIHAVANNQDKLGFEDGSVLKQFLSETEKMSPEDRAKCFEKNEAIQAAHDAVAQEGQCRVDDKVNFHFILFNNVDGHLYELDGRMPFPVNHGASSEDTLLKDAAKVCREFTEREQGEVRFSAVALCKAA

## CC(NC(=O)CCl)c1cccc(Cl)c1 (stereo not given)
OTUD6B
  log2 ratio of Biotin-Ahx-Ub-VS probe labelling: -0.345
OTUD7B
  log2 ratio of Biotin-Ahx-Ub-VS probe labelling: -1.21 (active)
PRPF8
  log2 ratio of Biotin-Ahx-Ub-VS probe labelling: -0.202
PSMD7
  log2 ratio of Biotin-Ahx-Ub-VS probe labelling: -0.316
UCHL1
  log2 ratio of Biotin-Ahx-Ub-VS probe labelling: -1.58 (active)
UCHL3
  log2 ratio of Biotin-Ahx-Ub-VS probe labelling: -0.204
UCHL5
  log2 ratio of Biotin-Ahx-Ub-VS probe labelling: -0.426
USP10
  log2 ratio of Biotin-Ahx-Ub-VS probe labelling: -0.136
USP15
  log2 ratio of Biotin-Ahx-Ub-VS probe labelling: -0.301
USP16
  log2 ratio of Biotin-Ahx-Ub-VS probe labelling: 0.118
